# According to PubChem BioAssay:
# Activity calls are given as the source filed them.
# What was measured:
# [1] = tested on: Plasmodium falciparum Sir2 (PF13_0152, Sir2A); assay: Plasmodium falciparum Sir2A binding compounds – biochemical, small-molecule microarray, 635 nm fluorescence, primary screen (AID 1098); settings: fluorescence 635 nm, higher = more signal;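 further: score merges spot fluorescence intensity with its signal-to-noise ratio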
# [2] = probe aDKK1 binding to arrayed compounds – biochemical, biotinylated probe, 635/667 nm fluorescence, primary screen (AID 1099); settings: small-molecule microarray, higher = more signal;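 further: score merges 667nm spot fluorescence with signal to noise across triplicate slides; reference of the scale not given here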
# [3] = probe aCHRDL2 binding to arrayed compounds – biochemical, biotinylated probe, 635/667 nm fluorescence, primary screen (AID 1100); settings: small-molecule microarray, higher = more signal
# [4] = change in splice reporter luminescence, either direction, cell-based, HEK293, spliceosome inhibition project, primary screen (AID 1101); settings: HEK293 splicing luciferase reporter, 24 h, higher = more signal, called active from +8 up or from −8 down;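 further: HEK293 cells carrying a splicing-competent luciferase reporter gene; test concentration not given here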
# [5] = target: Fibroblast growth factor 10 (Homo sapiens) (UniProt O15520); assay: compounds binding fibroblast growth factor 10 – biochemical, small-molecule microarray, 635 nm fluorescence, primary screen (AID 1102); settings: FGF10 binding, fluorescence 635 nm, higher = more signal
# Sequence of Fibroblast growth factor 10 (Homo sapiens) (O15520 whole entry, looked up): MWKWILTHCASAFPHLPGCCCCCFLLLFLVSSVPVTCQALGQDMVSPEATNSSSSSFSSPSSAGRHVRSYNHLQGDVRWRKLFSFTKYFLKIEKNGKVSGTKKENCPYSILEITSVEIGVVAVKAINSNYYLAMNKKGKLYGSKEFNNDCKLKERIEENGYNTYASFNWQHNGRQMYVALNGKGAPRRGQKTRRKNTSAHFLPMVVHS
# [6] = tested on: glycogen synthase kinase-3 (GSK3A per assay name; protocol says GSK3B); assay: compounds binding glycogen synthase kinase-3 – biochemical, small-molecule microarray, 635 nm fluorescence, GSK3A, primary screen (AID 1103); settings: fluorescence 635 nm, higher = more signal; further: the record names both GSK3A and GSK3B
# [7] = target: Epidermal growth factor receptor (Homo sapiens) (UniProt P00533); assay: compounds binding epidermal growth factor receptor – biochemical, small-molecule microarray, 635 nm fluorescence, primary screen (AID 1104); settings: EGFR binding, higher = more signal;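 further: score merges 667 nm emission intensity with spot signal to noise over triplicate slides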
# Sequence of Epidermal growth factor receptor (Homo sapiens) (P00533 whole entry, looked up): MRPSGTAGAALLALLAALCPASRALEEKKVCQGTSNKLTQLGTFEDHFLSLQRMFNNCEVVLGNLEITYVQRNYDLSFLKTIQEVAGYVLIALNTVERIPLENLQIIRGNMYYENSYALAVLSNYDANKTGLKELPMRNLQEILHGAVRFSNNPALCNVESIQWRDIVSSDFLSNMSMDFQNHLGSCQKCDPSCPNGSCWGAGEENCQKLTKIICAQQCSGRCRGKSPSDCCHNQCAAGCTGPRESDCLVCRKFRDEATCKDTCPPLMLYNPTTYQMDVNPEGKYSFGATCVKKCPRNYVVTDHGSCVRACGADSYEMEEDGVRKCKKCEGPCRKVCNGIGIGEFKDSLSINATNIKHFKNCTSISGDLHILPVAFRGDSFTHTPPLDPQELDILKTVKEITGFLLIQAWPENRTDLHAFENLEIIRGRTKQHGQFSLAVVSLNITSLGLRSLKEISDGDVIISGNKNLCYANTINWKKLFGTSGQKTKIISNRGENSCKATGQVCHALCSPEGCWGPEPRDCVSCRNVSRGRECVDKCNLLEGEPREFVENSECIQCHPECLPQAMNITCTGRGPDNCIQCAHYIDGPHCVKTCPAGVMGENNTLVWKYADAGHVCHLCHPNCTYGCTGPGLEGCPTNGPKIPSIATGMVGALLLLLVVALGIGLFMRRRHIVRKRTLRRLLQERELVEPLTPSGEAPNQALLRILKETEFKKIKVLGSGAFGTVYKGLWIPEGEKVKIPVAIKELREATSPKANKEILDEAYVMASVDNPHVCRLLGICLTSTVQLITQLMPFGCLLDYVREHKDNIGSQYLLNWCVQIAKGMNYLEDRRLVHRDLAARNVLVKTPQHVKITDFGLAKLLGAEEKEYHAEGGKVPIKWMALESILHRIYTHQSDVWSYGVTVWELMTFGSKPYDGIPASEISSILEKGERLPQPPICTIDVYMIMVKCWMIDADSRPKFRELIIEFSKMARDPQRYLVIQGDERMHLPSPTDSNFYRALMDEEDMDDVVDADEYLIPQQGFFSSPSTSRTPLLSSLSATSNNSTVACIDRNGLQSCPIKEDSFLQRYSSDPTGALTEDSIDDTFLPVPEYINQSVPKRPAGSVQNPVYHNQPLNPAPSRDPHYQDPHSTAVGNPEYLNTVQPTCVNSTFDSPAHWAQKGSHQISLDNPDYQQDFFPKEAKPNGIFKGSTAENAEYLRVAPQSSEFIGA
# [8] = target: Follistatin-related protein 3 (Homo sapiens) (UniProt O95633); assay: compounds binding follistatin-related protein 3 – biochemical, small-molecule microarray, 635 nm fluorescence, primary screen (AID 1105); settings: FSTL3 binding, higher = more signal;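 further: score merges emission near 667 nm and signal to noise per printed spot across three slides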
# Sequence of Follistatin-related protein 3 (Homo sapiens) (O95633 whole entry, looked up): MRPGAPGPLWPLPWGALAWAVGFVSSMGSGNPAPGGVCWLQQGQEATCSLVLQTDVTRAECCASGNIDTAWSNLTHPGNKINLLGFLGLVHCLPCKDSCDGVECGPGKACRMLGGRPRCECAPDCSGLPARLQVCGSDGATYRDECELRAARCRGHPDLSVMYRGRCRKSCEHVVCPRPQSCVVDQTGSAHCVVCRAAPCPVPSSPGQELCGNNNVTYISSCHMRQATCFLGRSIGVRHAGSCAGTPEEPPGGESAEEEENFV
# [9] = target: Dickkopf-related protein 1 (Homo sapiens) (UniProt O94907); assay: small molecules binding DKK1 protein – biochemical, small-molecule microarray, 635 nm fluorescence scan, primary screen (AID 1106); settings: higher = more signal;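 further: score merges emission near 667 nm with signal to noise over three replicate slides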
# Sequence of Dickkopf-related protein 1 (Homo sapiens) (O94907 whole entry, looked up): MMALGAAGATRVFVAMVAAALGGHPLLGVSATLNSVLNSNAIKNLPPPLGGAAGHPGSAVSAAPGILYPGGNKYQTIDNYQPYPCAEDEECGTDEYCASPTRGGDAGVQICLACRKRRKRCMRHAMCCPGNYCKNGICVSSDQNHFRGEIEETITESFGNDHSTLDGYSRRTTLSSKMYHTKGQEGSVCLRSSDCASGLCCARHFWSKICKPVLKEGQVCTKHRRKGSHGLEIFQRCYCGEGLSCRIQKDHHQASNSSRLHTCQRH
# [10] = tested on: Inhibin beta A chain (activin A); assay: small molecules binding activin A – biochemical, small-molecule microarray, 635 nm fluorescence scan, primary screen (AID 1107); settings: INHBA, higher = more signal;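 further: mouse activin A protein probed at 4.33 µg/mL on printed slides; score merges bound-protein fluorescence near 667 nm with spot signal-to-noise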
structure (smiles),measurement,setting,value
COc1ccc(C(O)C2C=CC3C(=O)N(c4ccccc4)C(=O)C3N2Nc2ccccc2F)c2ccccc12 (stereo not given),composite z-score,[1],0.85
same,composite z-score,[2],1.59
same,composite z-score,[3],1.4
same,z-score,[4],-0.038 (inactive)
same,composite z-score,[5],1.04
same,composite z-score,[6],1.32
same,composite z-score,[7],0.531
same,composite z-score,[8],1.36
same,composite z-score,[9],-0.265
same,composite z-score,[10],1.02
COC(=O)[C@@]1(Cc2ccc(F)cc2)[C@H]2c3cc(C(=O)N(C)C)n(CCF)c3C[C@H]2CN1C(=O)c1ccccc1,composite z-score,[1],-0.0822
same,composite z-score,[2],0.9
same,composite z-score,[3],0.987
same,z-score,[4],-1.66 (inactive)
same,composite z-score,[5],0.295
same,composite z-score,[6],0.139
same,composite z-score,[7],-0.0604
same,composite z-score,[8],-0.0956
same,composite z-score,[9],-0.256
same,composite z-score,[10],0.856
CN(C)CCCCNC(=O)[C@H]1C[C@H]2C(=O)N[C@@H](CCCCN(C)C)C(=O)N2[C@H]1c1ccc(O)cc1,composite z-score,[1],1.12
same,composite z-score,[2],-0.265
same,composite z-score,[3],-0.508
same,z-score,[4],-1.73 (inactive)
same,composite z-score,[5],0.174
same,composite z-score,[6],-0.0777
same,composite z-score,[7],0.821
same,composite z-score,[8],0.592
same,composite z-score,[9],1.16
same,composite z-score,[10],-0.0636
COC(=O)C[C@H]1O[C@]2(C(=O)N(C)c3ccccc32)[C@@H](C)[C@@H]1[Si](C)(C)c1ccccc1,composite z-score,[1],-0.0153
same,composite z-score,[2],-0.0571
same,composite z-score,[3],-0.261
same,z-score,[4],-1.25 (inactive)
same,composite z-score,[5],0.988
same,composite z-score,[6],0.96
same,composite z-score,[7],0.753
same,composite z-score,[8],0.837
same,composite z-score,[9],1.11
same,composite z-score,[10],-0.399
Cc1ccc(S[C@]2(C(=O)NCc3ccccc3)CC(=O)N(Cc3ccccc3C(F)(F)F)[C@@H]2c2ccc(CO)cc2I)cc1,composite z-score,[1],1.62
same,composite z-score,[2],0.211
same,composite z-score,[3],0.831
same,z-score,[4],-0.494 (inactive)
same,composite z-score,[5],-0.557
same,composite z-score,[6],-0.498
same,composite z-score,[7],-1.3
same,composite z-score,[8],-0.793
same,composite z-score,[9],-0.749
same,composite z-score,[10],1.07
O=C1O[C@@H](c2ccccc2)[C@@H](c2ccccc2)N2[C@@H](c3ccccc3OCCO)[C@]3(C(=O)Nc4ccc(C#CC5(O)CCCCCC5)cc43)[C@@H](C(=O)N3CCCCCCC3)[C@H]12,composite z-score,[1],2.16
same,composite z-score,[2],3.21
same,composite z-score,[3],1.84
same,z-score,[4],-1.3 (inactive)
same,composite z-score,[5],1.66
same,composite z-score,[6],1.45
same,composite z-score,[7],2.09
same,composite z-score,[8],1.77
same,composite z-score,[9],2.68
same,composite z-score,[10],1.91
CCCCC(=C=CC[C@@H](O)c1ccc(OCCO)cc1)CCO,composite z-score,[1],0.413
same,composite z-score,[2],-0.0198
same,composite z-score,[3],-0.305
same,z-score,[4],-0.755 (inactive)
same,composite z-score,[5],0.701
same,composite z-score,[6],-0.246
same,composite z-score,[7],-0.899
same,composite z-score,[8],-0.281
same,composite z-score,[9],-0.549
same,composite z-score,[10],1.09
COC(=O)[C@]1(Cc2ccccc2N=[N+]=[N-])N=C(c2ccc(OCCCO)cc2)O[C@@H]1c1ccccc1CN=[N+]=[N-],composite z-score,[1],0.843
same,composite z-score,[2],2.44
same,composite z-score,[3],1.13
same,z-score,[4],2.71 (inactive)
same,composite z-score,[5],0.975
same,composite z-score,[6],0.712
same,composite z-score,[7],0.0466
same,composite z-score,[8],0.315
same,composite z-score,[9],0.236
same,composite z-score,[10],1.1
[N-]=[N+]=NCc1ccccc1[C@H]1OC(c2ccc(OCCCO)cc2)=N[C@@]1(Cc1ccccc1N=[N+]=[N-])C(=O)N1CCOCC1,composite z-score,[1],1.02
same,composite z-score,[2],0.596
same,composite z-score,[3],0.828
same,z-score,[4],-0.1 (inactive)
same,composite z-score,[5],0.458
same,composite z-score,[6],1.1
same,composite z-score,[7],-0.292
same,composite z-score,[8],0.29
same,composite z-score,[9],-0.287
same,composite z-score,[10],0.594
COc1ccc(CCNC(=O)[C@@]2(C)c3ccccc3C(=O)N(Cc3ccc(OC(F)(F)F)cc3)[C@H]2c2ccc(CO)cc2)cc1,composite z-score,[1],0.738
same,composite z-score,[2],0.781
same,composite z-score,[3],-0.325
same,z-score,[4],-0.383 (inactive)
same,composite z-score,[5],1.19
same,composite z-score,[6],1.3
same,composite z-score,[7],0.743
same,composite z-score,[8],0.286
same,composite z-score,[9],1
same,composite z-score,[10],-0.307
C=C(CCCC)/C(=C/C[C@@H](OC(C)=O)c1ccc(OCCO)cc1)c1cc(C(=O)OC)ccc1OC,composite z-score,[1],1.14
same,composite z-score,[2],0.0822
same,composite z-score,[3],0.411
same,z-score,[4],0.374 (inactive)
same,composite z-score,[5],0.151
same,composite z-score,[6],0.244
same,composite z-score,[7],-0.597
same,composite z-score,[8],-0.137
same,composite z-score,[9],-0.348
same,composite z-score,[10],0.763
COC(=O)C1=CC(c2ccc(CO)cc2)=CC(C2CC2)N(Cc2cc3c(cc2Br)OCO3)C=C1C(=O)OC (stereo not given),composite z-score,[1],1.66
same,composite z-score,[2],0.706
same,composite z-score,[3],0.844
same,z-score,[4],1.17 (inactive)
same,composite z-score,[5],1.18
same,composite z-score,[6],1.29
same,composite z-score,[7],0.737
same,composite z-score,[8],0.89
same,composite z-score,[9],0.157
same,composite z-score,[10],0.836
COC(=O)[C@@]1(Cc2ccc(F)cc2)[C@H]2c3cc(C(=O)N(C)C)n(Cc4ccc(C(F)(F)F)nc4)c3C[C@H]2CN1C(=O)c1ccccc1,composite z-score,[1],1.12
same,composite z-score,[2],-0.154
same,composite z-score,[3],-0.252
same,z-score,[4],-0.622 (inactive)
same,composite z-score,[5],0.776
same,composite z-score,[6],1.36
same,composite z-score,[7],0.389
same,composite z-score,[8],1.42
same,composite z-score,[9],0.638
same,composite z-score,[10],0.876
COc1cccc(C)c1NC(=O)O[C@H]1[C@H](OC(=O)Nc2ccccc2)[C@@H](OC(=O)Nc2ccccc2)[C@@H](OC)O[C@@H]1CO,composite z-score,[1],1.5
same,composite z-score,[2],0.266
same,composite z-score,[3],0.553
same,z-score,[4],0.449 (inactive)
same,composite z-score,[5],1.34
same,composite z-score,[6],0.927
same,composite z-score,[7],0.191
same,composite z-score,[8],1.48
same,composite z-score,[9],0.474
same,composite z-score,[10],0.525
COc1ccc(-c2cc3c(c(CCc4ccccc4)n2)[Si](C(C)C)(C(C)C)O[C@H]3c2ccccc2)cn1,composite z-score,[1],-0.576
same,composite z-score,[2],0.0477
same,composite z-score,[3],-0.12
same,z-score,[4],-0.879 (inactive)
same,composite z-score,[5],0.332
same,composite z-score,[6],-0.237
same,composite z-score,[7],-0.0109
same,composite z-score,[8],0.362
same,composite z-score,[9],-0.0079
same,composite z-score,[10],0.343
C=CCNC(=O)[C@@H]1[C@H]2C(=O)O[C@H](c3ccccc3)[C@H](c3ccccc3)N2[C@H](c2ccc(OCCO)cc2)[C@@]12C(=O)N(C(=O)OCCOC)c1ccccc12,composite z-score,[1],1.2
same,composite z-score,[2],-0.144
same,composite z-score,[3],0.496
same,z-score,[4],0.263 (inactive)
same,composite z-score,[5],1.28
same,composite z-score,[6],1.08
same,composite z-score,[7],0.459
same,composite z-score,[8],1.03
same,composite z-score,[9],0.0392
same,composite z-score,[10],0.745
COC(=O)C(CC#Cc1ccc2c(c1)[C@]1(C(=O)N2)[C@H](C(=O)N2CCN(c3ncccn3)CC2)[C@H]2C(=O)O[C@H](c3ccccc3)[C@H](c3ccccc3)N2[C@@H]1c1ccc(O)cc1)C(=O)OC,composite z-score,[1],1.57
same,composite z-score,[2],2.26
same,composite z-score,[3],1.34
same,z-score,[4],-0.0485 (inactive)
same,composite z-score,[5],1.09
same,composite z-score,[6],1.37
same,composite z-score,[7],1.18
same,composite z-score,[8],1.47
same,composite z-score,[9],0.856
same,composite z-score,[10],1.59
O=C(CS)NCCCCCCNC(=O)[C@H]1C[C@H]2C(=O)NCC(=O)N2[C@H]1c1cccc(OCCO)c1,composite z-score,[1],1.09
same,composite z-score,[2],-0.0292
same,composite z-score,[3],-0.027
same,z-score,[4],-2.02 (inactive)
same,composite z-score,[5],0.901
same,composite z-score,[6],-0.21
same,composite z-score,[7],0.696
same,composite z-score,[8],0.604
same,composite z-score,[9],0.602
same,composite z-score,[10],0.665
C=CCNC(=O)[C@@H]1[C@H]2C(=O)O[C@H](c3ccccc3)[C@H](c3ccccc3)N2[C@H](c2ccc(OCCO)cc2)[C@@]12C(=O)Nc1ccc(C#CCNC(N)=O)cc12,composite z-score,[1],1.05
same,composite z-score,[2],-0.123
same,composite z-score,[3],0.584
same,z-score,[4],-0.0958 (inactive)
same,composite z-score,[5],-0.385
same,composite z-score,[6],-0.402
same,composite z-score,[7],-1.13
same,composite z-score,[8],0.16
same,composite z-score,[9],-0.456
same,composite z-score,[10],1.31
[N-]=[N+]=NCc1ccccc1C[C@@]1(C(N)=O)N=C(c2ccc(OCCCO)cc2)O[C@@H]1c1ccccc1N=[N+]=[N-],composite z-score,[1],1.51
same,composite z-score,[2],0.747
same,composite z-score,[3],1.13
same,z-score,[4],-0.397 (inactive)
same,composite z-score,[5],0.839
same,composite z-score,[6],1.19
same,composite z-score,[7],-0.547
same,composite z-score,[8],-0.239
same,composite z-score,[9],-0.38
same,composite z-score,[10],-0.217
O=C1OC[C@@H](c2ccccc2)n2cc(/C=C/c3ccccc3)cc21,composite z-score,[1],0.753
same,composite z-score,[2],-0.222
same,composite z-score,[3],0.0504
same,z-score,[4],-1.55 (inactive)
same,composite z-score,[5],-0.256
same,composite z-score,[6],-0.678
same,composite z-score,[7],-0.609
same,composite z-score,[8],-0.513
same,composite z-score,[9],-0.161
same,composite z-score,[10],0.0778
COC(=O)[C@@]1(Cc2ccc(OC)cc2)[C@H]2c3cc(C(=O)N(C)C)n(Cc4c(CO)[nH]cc(C)c4=O)c3C[C@H]2CN1C(=O)c1ccccc1,composite z-score,[1],0.258
same,composite z-score,[2],0.899
same,composite z-score,[3],0.731
same,z-score,[4],0.323 (inactive)
same,composite z-score,[5],-0.17
same,composite z-score,[6],0.664
same,composite z-score,[7],0.0854
same,composite z-score,[8],0.128
same,composite z-score,[9],-0.14
same,composite z-score,[10],0.779
